RTF Ca sens act: increases calcium sensitivity of human cardiac regulated thin filaments. activation, % at 7.2 µM. P19429+P45379. 340,000 tested, 0.24% active. IANBD-labeled TnC RTF fluorescence at EC20 calcium; 0% EC20 calcium, 100% full calcium;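 active = activation above the mean over all tested compounds plus 3 SD, cut at about 30% in these data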;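 note: rise in fluorescence read as greater calcium sensitivity of cardiac thin filaments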
CRFBP-R2 block: antagonists of CRF-binding protein/CRF-R2 receptor complex; 350,000 tested, 0.59% active; HEK293 CRF-R2/CRF-BP, CRF-induced calcium fluorescence; AID 588475; inhibition, % at 11.8 µM;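 active = inhibition of the ligand-induced calcium signal above about 50% at the single tested concentration, limit read from the data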
CRFBP-R2 agonist: CRF-BP/CRF-R2 complex agonism; AID 588473; activation, % at 13.2 µM; 350,000 tested, 0.46% active; HEK293 CRF-R2/CRF-BP, calcium dye fluorescence (FLIPR); percent of saturating CRF peptide response;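 active = activation of at least 50%, plus an integration ratio under a set limit after plate pattern correction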;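 note: plate controls were neutral control wells without compound for no effect and CRF at EC100 for full effect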
ANO1 block: mouse TMEM16A channel inhibition, primary screen; HEK293 TMEM16A/YFP iodide influx fluorescence, ionomycin; normalized B-score (activity score, 25-100; higher = stronger inhibition) at 10 µM; 310,000 tested, 1.2% active;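 active = ratio plate-corrected score three or more library SD toward inhibition, starting fluorescence score within five deviations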;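 note: score derived from kinetic fluorescence span divided by baseline fluorescence per well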
Target sequence (Q8BHY3 whole entry, looked up): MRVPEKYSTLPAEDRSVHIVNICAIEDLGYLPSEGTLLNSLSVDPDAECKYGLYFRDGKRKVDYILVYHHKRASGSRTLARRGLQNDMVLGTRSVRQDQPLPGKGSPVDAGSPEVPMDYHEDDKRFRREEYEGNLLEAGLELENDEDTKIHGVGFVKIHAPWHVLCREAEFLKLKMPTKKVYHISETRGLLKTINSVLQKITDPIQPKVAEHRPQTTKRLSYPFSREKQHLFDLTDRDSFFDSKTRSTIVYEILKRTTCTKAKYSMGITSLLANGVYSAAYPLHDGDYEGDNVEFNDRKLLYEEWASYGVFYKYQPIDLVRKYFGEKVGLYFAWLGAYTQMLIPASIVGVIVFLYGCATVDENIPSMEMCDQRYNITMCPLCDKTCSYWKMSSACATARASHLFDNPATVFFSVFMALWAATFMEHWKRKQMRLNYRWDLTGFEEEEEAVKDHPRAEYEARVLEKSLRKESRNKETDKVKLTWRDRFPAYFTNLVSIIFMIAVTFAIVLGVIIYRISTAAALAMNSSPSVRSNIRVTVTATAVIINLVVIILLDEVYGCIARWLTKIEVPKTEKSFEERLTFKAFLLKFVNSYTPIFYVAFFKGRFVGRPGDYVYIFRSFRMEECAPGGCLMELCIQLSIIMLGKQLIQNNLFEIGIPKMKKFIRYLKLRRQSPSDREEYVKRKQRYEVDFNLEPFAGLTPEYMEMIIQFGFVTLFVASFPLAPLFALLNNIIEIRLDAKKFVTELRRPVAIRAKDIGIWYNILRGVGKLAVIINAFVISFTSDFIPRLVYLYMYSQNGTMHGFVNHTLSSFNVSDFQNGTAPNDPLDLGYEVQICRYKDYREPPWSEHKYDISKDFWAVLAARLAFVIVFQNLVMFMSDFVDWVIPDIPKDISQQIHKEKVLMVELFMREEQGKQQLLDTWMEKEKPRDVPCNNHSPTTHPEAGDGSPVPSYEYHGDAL
Cardiac RTF inh: cardiac RTF calcium desensitization; P19429+P45379; IANBD-labeled cardiac RTF, Ca2+ fluorescence; inhibition, % at 7.15 µM; 340,000 tested, 0.12% active;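 active = inhibition above the mean inhibition of all tested compounds plus 3 SD, cut at about 17% in these data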;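 note: assay run at fixed EC70 calcium of 1.6 mM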
ANO1 activ: activates or potentiates the mouse TMEM16A chloride channel; B-score at 10 µM; HEK293 TMEM16A/YFP-H148Q/I152L, iodide quench fluorescence; active compounds read low; Q8BHY3; 340,000 tested, 0.3% active;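 active = fluorescence-ratio B-score plate-corrected deviation score at least 3 library SD below zero, with starting fluorescence score within 5 deviations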;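 note: channel opened by trigger with iodide after compound preincubation; score built on the fluorescence ratio of max minus min over baseline; more negative score means more quench and so TMEM16A activation or potentiation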
* = called active by the depositor. An excerpt weighted towards active compounds, which were near 2.4% of everything screened.

How did COc1ccc(Cl)cc1C(=O)NNC(=S)NC(=O)c1cc(-c2ccc(Cl)cc2)nc2ccccc12 do in these assays?
RTF Ca sens act: -5.3; CRFBP-R2 block: -20.6; CRFBP-R2 agonist: 24.8; ANO1 block: 100*; Cardiac RTF inh: 5.2; ANO1 activ: inactive

What do the screens show for `CCCOc1ccc(C(=O)NC(=S)NNC(=O)c2c(-c3ccccc3)noc2C)cc1`?
RTF Ca sens act: -1.2; CRFBP-R2 block: -15.0; CRFBP-R2 agonist: 145.2*; ANO1 block: 100*; Cardiac RTF inh: 5.6; ANO1 activ: inactive

Results for Cn1ncc(Cl)c1C(=O)NNC(=O)Nc1cccc2ccccc12 ?
RTF Ca sens act: -4.2; CRFBP-R2 block: 6.6; CRFBP-R2 agonist: -0.6; ANO1 block: inactive; Cardiac RTF inh: -1.6; ANO1 activ: inactive

How did COc1ccc(C(=O)NNC(=S)NC(=O)c2cccs2)cc1 do in these assays?
RTF Ca sens act: 1.5; CRFBP-R2 block: -21.8; CRFBP-R2 agonist: 43.1; ANO1 block: inactive; Cardiac RTF inh: -3.3; ANO1 activ: inactive

What do the screens show for `CC(=O)Nc1ccc(Nc2nc3ccccc3nc2NS(=O)(=O)c2ccc(Cl)c([N+](=O)[O-])c2)cc1`?
RTF Ca sens act: 1.2; CRFBP-R2 block: 64.6*; CRFBP-R2 agonist: -3.5; Cardiac RTF inh: -3.5; ANO1 activ: inactive

What do the screens show for `N#Cc1cn(-c2ccccc2)nc1-c1ccc2c(c1)OCCO2`?
RTF Ca sens act: 2.6; CRFBP-R2 block: 11.2; CRFBP-R2 agonist: 0.3; ANO1 block: inactive; Cardiac RTF inh: 5.7; ANO1 activ: inactive

Results for COc1ccc(CN2CCN(C(=O)c3cccs3)CC2)c(OC)c1OC ?
RTF Ca sens act: -5.0; CRFBP-R2 block: 57.9*; CRFBP-R2 agonist: -2.0; ANO1 block: inactive; Cardiac RTF inh: 5.5; ANO1 activ: inactive

What do the screens show for `O=C(CCSCc1ccc(Cl)cc1)NCc1cccs1`?
RTF Ca sens act: -3.2; CRFBP-R2 block: 2.2; CRFBP-R2 agonist: -0.9; ANO1 block: inactive; Cardiac RTF inh: 17.8*; ANO1 activ: inactive

Results for Cc1ccc(OCC(=O)NN=C2C3CC4CC(C3)CC2C4)cc1 ?
RTF Ca sens act: -2.9; CRFBP-R2 block: 4.9; CRFBP-R2 agonist: -1.4; Cardiac RTF inh: -2.5; ANO1 activ: inactive

How did COc1ccccc1OCC(=O)NCC1CCCN(C(=O)c2ccccc2SC)C1 (stereo not drawn) do in these assays?
RTF Ca sens act: -5.2; CRFBP-R2 block: 12.4; CRFBP-R2 agonist: -0.4; ANO1 block: inactive; Cardiac RTF inh: 3.3; ANO1 activ: inactive

How did CN1CCN(CC(=O)Nc2nc(-c3ccccc3)cs2)CC1 do in these assays?
RTF Ca sens act: 5.5; CRFBP-R2 block: 1.9; CRFBP-R2 agonist: 0.1; ANO1 block: inactive; Cardiac RTF inh: -4.7; ANO1 activ: inactive

Results for Cc1ccc(OCC(=O)NC(=S)Nc2cccc(NC(=O)c3ccc(Cl)cc3Cl)c2)cc1 ?
RTF Ca sens act: 3.0; CRFBP-R2 block: -3.0; CRFBP-R2 agonist: 4.2; ANO1 block: inactive; Cardiac RTF inh: -3.0; ANO1 activ: inactive

What do the screens show for `CCOC(=O)Cc1csc(NC(=S)NC(=O)c2ccc([N+](=O)[O-])cc2)n1`?
RTF Ca sens act: -3.0; CRFBP-R2 block: 57.3*; CRFBP-R2 agonist: 18.0; ANO1 block: inactive; Cardiac RTF inh: -3.2; ANO1 activ: inactive

How did CCN(CC(=O)Nc1c(F)cccc1F)C(=O)c1ccc(S(=O)(=O)N2CCC(C)CC2)cc1 do in these assays?
RTF Ca sens act: 2.0; CRFBP-R2 block: 121.9*; CRFBP-R2 agonist: -1.2; Cardiac RTF inh: 0.0; ANO1 activ: inactive

How did Cc1cccc(C(=O)NNC(=S)NC(=O)c2cccs2)c1 do in these assays?
RTF Ca sens act: -1.1; CRFBP-R2 block: -57.2; CRFBP-R2 agonist: 154.2*; ANO1 block: inactive; Cardiac RTF inh: -11.8; ANO1 activ: inactive

What do the screens show for `COc1ccc(C(=O)N2CCCC(c3nc(-c4cccs4)no3)C2)cc1OC` (stereo not drawn)?
RTF Ca sens act: 1.4; CRFBP-R2 block: 2.7; CRFBP-R2 agonist: -1.2; ANO1 block: inactive; Cardiac RTF inh: 2.6

What do the screens show for `COc1cc(/C=C/c2sc3ccccc3[n+]2CCCS(=O)(=O)[O-])ccc1O`?
RTF Ca sens act: 68.2*; CRFBP-R2 block: -13.8; CRFBP-R2 agonist: 19.0; ANO1 block: inactive; Cardiac RTF inh: -85.2; ANO1 activ: inactive

Results for CCOC(=O)CN(C(=O)c1ccccc1[N+](=O)[O-])C(C)(C)C ?
RTF Ca sens act: 7.0; CRFBP-R2 block: 0.1; CRFBP-R2 agonist: 0.2; ANO1 block: inactive; Cardiac RTF inh: -10.7; ANO1 activ: inactive

How did Oc1ccccc1/C=N/NC(=S)NCCc1ccccc1 do in these assays?
RTF Ca sens act: 0.0; CRFBP-R2 block: 9.1; CRFBP-R2 agonist: -4.3; ANO1 block: inactive; Cardiac RTF inh: 0.5; ANO1 activ: inactive

Results for COc1ccc(-c2nnc(-c3ccccc3O)o2)cc1 ?
RTF Ca sens act: -7.7; CRFBP-R2 block: -1.1; CRFBP-R2 agonist: -0.2; ANO1 block: inactive; Cardiac RTF inh: 0.3; ANO1 activ: inactive

Results for NS(=O)(=O)OCC(Cc1ccccc1)N1C(=O)c2ccccc2C1=O (stereo not drawn) ?
RTF Ca sens act: 13.8; CRFBP-R2 block: -6.0; CRFBP-R2 agonist: -1.4; ANO1 block: inactive; Cardiac RTF inh: -6.7; ANO1 activ: inactive

What do the screens show for `COc1cc(CCC(=O)N2CCN(c3ccccc3)CC2)cc(OC)c1OC`?
RTF Ca sens act: -5.6; CRFBP-R2 block: 3.1; CRFBP-R2 agonist: -1.2; ANO1 block: inactive; Cardiac RTF inh: 6.3; ANO1 activ: inactive

What do the screens show for `COC(=O)c1ccc(CSc2nc(-c3ccccc3)cs2)o1`?
RTF Ca sens act: 6.4; CRFBP-R2 block: 29.9; CRFBP-R2 agonist: -1.0; ANO1 block: 25*; Cardiac RTF inh: -10.9; ANO1 activ: inactive

Results for Cc1nnsc1C(=O)N/N=C/c1ccc2ccccc2c1O ?
RTF Ca sens act: 5.8; CRFBP-R2 block: -170.0; CRFBP-R2 agonist: 147.0*; ANO1 block: inactive; Cardiac RTF inh: -11.1; ANO1 activ: inactive

How did CC1=NNC(=O)/C1=C\c1cn(-c2ccccc2)nc1-c1ccc(F)cc1 do in these assays?
RTF Ca sens act: 1.3; CRFBP-R2 block: -45.1; CRFBP-R2 agonist: 25.5; Cardiac RTF inh: -3.7; ANO1 activ: -6.19*

How did CCOC(=O)C(C)(C)N(Cc1ccc(C)cc1)S(=O)(=O)c1ccc(Cl)c([N+](=O)[O-])c1 do in these assays?
RTF Ca sens act: 2.2; CRFBP-R2 block: 67.0*; CRFBP-R2 agonist: -0.9; ANO1 block: inactive; Cardiac RTF inh: 12.7; ANO1 activ: inactive

How did Cc1ccccc1N(CC(=O)N1CCN(c2ccccc2)CC1)S(C)(=O)=O do in these assays?
RTF Ca sens act: -3.8; CRFBP-R2 block: 2.8; CRFBP-R2 agonist: -0.2; ANO1 block: inactive; Cardiac RTF inh: -0.6; ANO1 activ: inactive
